Assay outcomes deposited in PubChem by Broad Institute.
Many of the other results were omitted from the sample, so hits are more common in it than they were.
BL2 CD40 inh: CD40 pathway inhibition in BL2 cells; inhibition, % at 10 µM; BL2 NF-kB luciferase reporter, CD40L-induced, 4 h; 83,000 compounds, 0.94% hits;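 active means mean inhibition of at least 50% with a set share of replicates also reaching that level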;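 further: 0% = neutral control wells and 100% = IKK inhibitor VII at 50 µM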
* = called active by the depositor; [ ] = remark or other dose.

SMILES	BL2 CD40 inh
CC(C)[C@H]1CC=CC[C@@H](C)Oc2ccccc2C(=O)N(C)[C@H](C(C)C)C(=O)N1 (mixture of isomers)	0[25 µM]
COc1ccc(Cl)cc1N(C(C)C(=O)O)S(C)(=O)=O (configuration not stated)	-1
Cc1ccc(-c2ccc(C3[C@@H]4CN(Cc5cccc(F)c5)C[C@H]3N4)cc2)cc1 (some centres not stated)	62*
CCCNC(=O)N1[C@H](CO)[C@H](c2ccccc2-c2cccc(OC)c2)[C@@H]1C#N	36[25 µM]
CN1CCN(C(=O)C[C@H]2CC[C@@H]3[C@@H](COc4ccc(NC(=O)C5CCC5)cc4C(=O)N3C)O2)CC1	1
O=C(Cc1ccc2c(c1)OCO2)NN=Cc1ccc([N+](=O)[O-])o1	95*
CN(C)C(=O)c1cccc(-c2ccc(C3[C@@H]4CN(S(=O)(=O)c5cccc(Cl)c5)C[C@H]3N4)cc2)c1 (some centres not stated)	3[25 µM]
CCCNC(=O)N1[C@H](CO)[C@@H](c2ccccc2-c2cccc(C)c2)[C@@H]1C#N	-1[25 µM]
N#C[C@@H]1[C@@H](c2ccc(C#CC3CCCC3)cc2)[C@H](CO)N1C(=O)Nc1ccc(F)cc1	21
O=C(C[C@@H]1C[C@@H]2c3cc(NC(=O)C4CCC4)ccc3O[C@@H]2[C@H](CO)O1)NC1CCCC1	3[25 µM]
CCC(=O)N1[C@H](CO)[C@@H](c2ccccc2)[C@@H]1CN(C(C)C)S(C)(=O)=O	-5[25 µM]
CC(C)NC(=O)N1[C@H](C#N)[C@H](c2ccc(C#CC3CCCCC3)cc2)[C@@H]1CO	9
O=C(CCN1CCC(c2ccccc2)C1)c1cccs1 (configuration not stated)	35
CCc1nnc(NC(=O)c2cc3c(s2)CCCCC3)s1	-59
CC[C@@H]1C/C=C\C[C@H](c2ccccc2)NC(=O)CCC(=O)N1	3[25 µM]
O=C(C1CC1)N1C[C@@H]2[C@H](c3ccccc31)[C@@H](CO)N2C(=O)c1ccccc1F	-8
Cc1[nH]c2ccccc2c1C1=CC(=O)C=CC1=O	91*
O=C(C[C@H]1C[C@H]2c3cc(NC(=O)NC4CCCC4)ccc3O[C@H]2[C@@H](CO)O1)NCc1ccccn1	-3
NC(=O)C(CCCCN1CCCCC1)(c1ccccc1)c1ccccc1	2
CO[C@@H]1CN(C)C(=O)c2cc(NC(=O)C3CCC3)ccc2OC[C@H](C)N(Cc2cccnc2)C[C@@H]1C	-7
Cc1ccccc1S(=O)(=O)N1[C@@H](C#N)[C@H](c2ccc(C#CC3CCCC3)cc2)[C@@H]1CO	-5
Cc1c(CCOC(=O)c2ccccc2)sc[n+]1Cc1ccccc1	-2
Cc1ccc(-c2cc(C(=O)N3CC(C)OC(C)C3)c3ccccc3n2)o1 (configuration not stated)	114*
COc1cc(OC)cc(C(=O)OCC(=O)c2cc(C)n(CC3CCCO3)c2C)c1 (configuration not stated)	-27
CC=Cc1ccc2n(c1=O)C[C@@H]1[C@@H](CO)[C@H](C(=O)NCC)[C@H]2N1Cc1nccs1 (mixture of isomers)	2[25 µM]
SMILES	BL2 CD40 inh
COc1ccc(C2NC(C(=O)O)Cc3c2[nH]c2ccccc32)cc1OC (configuration not stated)	-14
O=C(CNCCO)N1N=C(c2cccs2)CC1c1cccs1 (configuration not stated)	31*
C[C@H]1CN(C)C(=O)c2cc(N)ccc2O[C@@H]1CN(C)C	7
Cc1ccccc1OCC(=O)Nc1ccc2c(c1)Cc1ccccc1-2	7
COc1ccc(-c2ccc(C3[C@H]4CNC[C@@H]3N4S(=O)(=O)c3cccc(OC)c3)cc2)cc1 (some centres not stated)	1
N#C[C@H]1[C@H](c2ccc(C#Cc3ccccc3F)cc2)[C@@H](CO)N1C(=O)c1cccnc1	70*[25 µM]
Oc1ccc(/C(Cc2ccc3ccccc3n2)=N\Nc2ccccc2)c(O)c1	-39
Nc1nc(N)c2cc(Sc3ccc(Cl)cc3)ccc2n1	0
C[C@H](CO)N1C[C@H](C)[C@@H](CN(C)Cc2ccc(Cl)c(Cl)c2)Oc2ccc(NS(=O)(=O)c3ccc(Cl)cc3)cc2CC1=O	14
C[C@H]1CN(C)C(=O)c2cccc(N)c2O[C@@H]1CN(C)C(=O)OC(C)(C)C	0
CCCNC(=O)[C@@H]1N[C@@H]2c3ccc(-c4cccc(F)c4)c(=O)n3C[C@@H]2[C@H]1CO	2[25 µM]
O=C(CN1C(=O)NC(c2ccccc2)(c2ccccc2)C1=O)Nc1cccnc1Cl	6
OC[C@H]1[C@H](c2ccc(C#CC3(O)CCCC3)cc2)[C@H]2CN(Cc3cncnc3)CCCCN21	-20[25 µM]
N#C[C@H]1[C@H](c2ccc(C#Cc3ccccc3F)cc2)[C@H](CO)N1C(=O)C1CC1	63*[25 µM]
O=C(Nc1cc(F)ccc1F)N1CC(=O)N2[C@H](CO)[C@H](c3ccc(C#CC4CCCC4)cc3)[C@@H]2C1	-4
CN(C)[C@@H]1CCc2[nH]c3ccc(NC(=O)c4ccc(F)cc4)cc3c2C1	-26[25 µM]
O=C1N[C@H](c2ccccc2)COCc2cn(nn2)CC[C@@H](Cc2ccc(C(F)(F)F)cc2)C(=O)N[C@H](c2ccccc2)COCc2cn(nn2)CC[C@H]1Cc1ccc(C(F)(F)F)cc1	-1
CS(=O)(=O)Nc1ccc2c(c1)[C@@H]1C[C@H](CC(=O)NCc3cc(F)ccc3F)O[C@H](CO)[C@@H]1O2	-10[25 µM]
C[C@@H]1CN([C@H](C)CO)C(=O)Cc2cc(NS(=O)(=O)c3ccc(F)cc3)ccc2O[C@@H]1CN(C)Cc1ccc(C(F)(F)F)cc1	27
N#C[C@@H]1[C@@H](c2ccc(C#Cc3ccccc3F)cc2)[C@H](CO)N1C(=O)c1cccnc1	-24[25 µM]
O=C(/C=C/c1cccc([N+](=O)[O-])c1)OCC(=O)c1ccccc1	-5
O=C1C=CC(=O)c2c(O)c(N3CCN(CCOCCO)CC3)c(Br)c(O)c21	85*
c1ccc(-c2ccccc2OCCOCCN2CCCCC2)cc1	7
COc1cccc(-c2ccc([C@H]3[C@@H](CO)N(C(=O)c4ccccn4)[C@H]3C#N)cc2)c1	-10
O=C1[C@H](Cc2ccc(F)cc2)CCn2cc(nn2)COC[C@H]2CCCN12	-8[25 µM]
SMILES	BL2 CD40 inh
Cc1ccc(C2(C)NC(=O)N(CC(=O)Nc3cccnc3Cl)C2=O)cc1 (configuration not stated)	26*
Cc1ccc(-c2nc3ccccc3s2)cc1S(=O)(=O)N1CCOCC1	-4
O=C(c1cc(-c2ccc3c(c2)OCO3)on1)N1CCOCC1	48*
O=C([C@H]1[C@H](CO)[C@H]2Cn3c(cccc3=O)[C@@H]1N2CC1CCCC1)N1CCOCC1	4
COc1ccc(C(=O)Nc2ccc3[nH]ccc3c2)cc1	75*
COc1ccc2c3c(n(C)c2c1)[C@@H](CO)N(CC1CC1)CC31CN(C(=O)Nc2ccc(F)cc2F)C1	11[25 µM]
CCCn1c(=O)c2ccccc2n2c(SCCOc3ccccc3)nnc12	-3
CC(=NNc1nc2ccccc2o1)c1cc2ccccc2cn1	-10
N#C[C@H]1[C@H](c2ccc(C#Cc3cccc(F)c3)cc2)[C@@H](CO)N1C(=O)C1CCC1	55*
CC(=O)N/C(N)=N/c1nc(=O)c2ccccc2s1	-97
Clc1nc(CN2CCOCC2)nc2sc3c(c12)CCC3	-1
CCOC(=O)CC(S(=O)(=O)c1ccccc1)S(=O)(=O)c1ccccc1	97*
Cc1cc(C)nc(Sc2ncnc(N)c2[N+](=O)[O-])n1	82*
CC(=O)N(C)C[C@H]1Oc2ccc(N(C)C)cc2CC(=O)N(C)C[C@H]1C	-1
COc1ccc(-c2ccc3n(c2=O)C[C@@H]2[C@@H](CO)[C@H](C(=O)N4CCCCC4)[C@H]3N2C)cc1	8[25 µM]
COc1cccc(-c2ccc3c(c2)[C@@H]2[C@@H](CCN2C(=O)c2ccc(F)cc2)[C@@H](CO)N3)c1	-12[25 µM]
